In all, about 59,000 compounds went through this assay and about 6,200 (11%) were called active. About 9% were inconclusive and are not listed. No stated cut-off is given here; in the data, active means max dye-equivalent concentration above about 10 nM; inconclusive means mostly about 1.1 nM to 9.6 nM; inactive means weaker than that. Many of the other results were omitted from the sample, so actives are more common in it than they were. Where a structure was tested more than once in an assay, its records may differ in their call.

A short description of the experiment: qHTS Assay for Spectroscopic Profiling in 4-MU Spectral Region. Conditions: compound autofluorescence, 340/450 nm, 4-MU equivalents; stronger effect = higher value. Summed up: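 Compounds in 100 mM Tris, pH 8.0, sat 15 min at room temperature before fluorescence was read at 340 nm excitation/450 nm emission; a per-plate six-point 4-MU standard curve converted signals to dye-equivalent concentration at each compound concentration.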
In the case of `CC(=O)c1c(N2CCOCC2)nc(=S)n(Cc2ccccc2)c1C`, the max dye-equivalent concentration entry is “inactive”.

Turning to `O=c1c2[nH]c3ccc(Cl)cc3c2ncn1Cc1ccccn1`, the max dye-equivalent concentration entry was “inactive”.

On to `CC1(C)CC(=O)c2cc(OCC(=O)NCC3CCCO3)ccc2O1` (stereo not given), for which the max dye-equivalent concentration is 1700 nM (active).

Take `CCOc1cc(C)c(Cl)cc1S(=O)(=O)n1nnc2ccccc21`: the max dye-equivalent concentration result was “inactive”.

On to `CC(=O)Nc1cccc(Oc2cc(C#N)c(C#N)cc2N2CCOCC2)c1`, for which the max dye-equivalent concentration entry was “inactive”.

As to `Nn1c(SCC(=O)NC(=O)NC2CCCC2)nnc1-c1ccccc1F`, the max dye-equivalent concentration entry was “inactive”.

As for `COc1ccc(CNC2CCCCC2)cc1`, the max dye-equivalent concentration entry is “inactive”.

On to `Clc1ccc(C(c2ccc(Cl)cc2)n2cc[n+](C[C@@H](OCc3ccc(Cl)cc3Cl)c3ccc(Cl)cc3Cl)c2)cc1`, for which the max dye-equivalent concentration result was “inactive”.

Turning to `Cn1c(=S)c2[nH]c(SCCCc3ccccc3)nc2n(C)c1=O`, the max dye-equivalent concentration was 13 nM (active).

Consider `C/C(Cl)=C\Cn1c(Nc2cccc(C)c2)nc2c1c(=O)n(C)c(=O)n2C`, for which the max dye-equivalent concentration entry is “inactive”.

For the compound `CCCC(NC(=O)c1ccccc1)c1nc2ccccc2n1Cc1ccc(C(=O)OC)o1` (stereo not given), the max dye-equivalent concentration result was “inactive”.

Turning to `COc1ccc(Cc2nnnn2CC(=O)O)cc1`, the max dye-equivalent concentration result was “inactive”.

On to `COc1cc(-c2nn3c(-c4cccc(C)c4)nnc3s2)cc(OC)c1OC`, for which the max dye-equivalent concentration is 1900 nM (active).

On to `CC(C)CC(=O)N=C1SC2CS(=O)(=O)CC2N1CCc1ccccc1` (stereo not given), for which the max dye-equivalent concentration entry is “inactive”.

Consider `Cc1ccc(C(=O)Nc2ccccc2C(=O)NC2CCCCC2)cc1S(=O)(=O)N1CCOCC1`, for which the max dye-equivalent concentration entry was “inactive”.

Consider `C[C@H](CCC(=O)NCC(=O)O)[C@H]1CC[C@H]2[C@H]3[C@@H](C[C@@H](O)[C@]12C)[C@]1(C)CC[C@H](O)C[C@@H]1C[C@@H]3O`, for which the max dye-equivalent concentration result was “inactive”.

On to `Cc1c(O)c(Br)c(C)c(O)c1Br` (tested in a mixture with another compound), for which the max dye-equivalent concentration entry was “inactive”.

Turning to `O=c1[nH]c(-c2ccccc2)c(-c2ccccc2)[nH]1`, the max dye-equivalent concentration is 18 nM (active).

With `CCn1c(CSc2nncn2-c2ccc(OC)cc2)nc2cc(S(=O)(=O)N(C)C)ccc21`, the max dye-equivalent concentration entry is “inactive”.

Consider `Cn1c(=O)c(-c2ccccc2)nc2cnc(N3CCNCC3)nc21`, for which the max dye-equivalent concentration was 270 nM (active).

As for `O=C(Oc1ccc(-c2nc(-c3ccccn3)no2)cc1)c1ccccc1`, the max dye-equivalent concentration entry was “inactive”.

On to `Clc1ccc(C=Nc2ccc3c(c2)Cc2ccccc2-3)c(Cl)c1`, for which the max dye-equivalent concentration entry was “inactive”.

Consider `Cc1ccc2c(c1)c1ncnc(N3CCc4ccccc4C3)c1n2C`, for which the max dye-equivalent concentration is 140 nM (active).

As for `OCCCN1c2ccccc2Nc2nnc(-c3ccccc3)cc21`, the max dye-equivalent concentration is 94 nM (active).

With `COc1ccc(/C(O)=C2/C(=O)C(=O)N(CCCN(C)C)C2c2ccccc2)cc1OC` (stereo not given), the max dye-equivalent concentration result is “inactive”.

For `COc1ccc(CCNC(=O)C2CCN(c3nn4c(=O)cc(C)nc4s3)CC2)cc1OC`, the max dye-equivalent concentration entry was “inactive”.

On to `COc1ccccc1Nc1ncc(C(C)=O)c(C)n1`, for which the max dye-equivalent concentration entry is “inactive”.

In the case of `Cc1ccc(Cc2cncc(O)c2)cc1S(=O)(=O)O`, the max dye-equivalent concentration entry was “inactive”.

As for `COC(=O)c1ccc(N(CC(=O)NC2CCCC2)C(=O)CNC(=O)c2ccco2)cc1`, the max dye-equivalent concentration entry was “inactive”.

`COC(=O)[C@@H]1[C@H]2C[C@H]3c4[nH]c5cc(OC)ccc5c4CCN3C[C@@H]2C[C@@H](OC(=O)c2cc(OC)c(OC)c(OC)c2)[C@@H]1OC`: the max dye-equivalent concentration entry is “inactive”.

In the case of `C=CCn1c(SCc2nnc(-c3ccccc3)o2)nnc1C(O)c1ccccc1` (stereo not given), the max dye-equivalent concentration result is “inactive”.

Take `CCOC(=O)N1CCC(NC(=O)CN2C(=O)COc3ccc(C(C)(C)C)cc32)CC1`: the max dye-equivalent concentration entry is “inactive”.

Take `O=C(c1c(Cl)nc2sccn12)N1CCCc2ccccc21`: the max dye-equivalent concentration entry was “inactive”.

In the case of `Cc1nnc(SCC(N)=O)n1CC1CCCO1` (stereo not given), the max dye-equivalent concentration entry is “inactive”.

Consider `CCOc1ccccc1Nc1nnc(SCC(=O)Nc2cc(C)on2)s1`, for which the max dye-equivalent concentration entry is “inactive”.

Consider `CCCC(=O)Nc1cc(OCC)c(NC(=O)NC2CCCCC2)cc1OCC`, for which the max dye-equivalent concentration entry is “inactive”.

Consider `COc1ccc(C(=O)n2nc(-c3ccc(C)cc3)nc2N)cc1OC`, for which the max dye-equivalent concentration is 35 nM (active).

Regarding `N#CNC1=NCN(CCc2ccccc2)CN1`, the max dye-equivalent concentration result was “inactive”.

As for `O=C1c2ccccc2C(=O)N1CCCSc1ccccc1`, the max dye-equivalent concentration entry is “inactive”.

Take `COc1ccc(F)cc1S(=O)(=O)Nc1ccc2c(c1)OCO2`: the max dye-equivalent concentration result is “inactive”.

As for `COc1ccc(C(c2nnnn2Cc2cccs2)N2CCN(c3ccccc3)CC2)cc1OC` (stereo not given), the max dye-equivalent concentration entry was “inactive”.

For the compound `COc1ccccc1CNC(=O)C1CCN(c2nc3ccccc3o2)CC1`, the max dye-equivalent concentration result is “inactive”.

In the case of `CCCCNC(=O)c1ccccc1NC(=O)c1ccccc1N(C)S(C)(=O)=O`, the max dye-equivalent concentration result was “inactive”.

Take `CCNC(=O)c1c(O)c2cccc3c2n(c1=O)CC3`: the max dye-equivalent concentration was 17 nM (active).

`CC(C)C(NC(=O)OCc1ccccc1)C(=O)OCC(=O)N1C(C)CCCC1C` (stereo not given): the max dye-equivalent concentration is 37 nM (active).

Take `O=C(Nc1ccncc1)c1c(F)cccc1F`: the max dye-equivalent concentration result is “inactive”.

For the compound `COCCn1nnnc1C(c1ccccc1Cl)N1CCN(c2ccccc2OC)CC1` (stereo not given), the max dye-equivalent concentration entry is “inactive”.

Regarding `O=C(Nc1ccc2c(c1)nc1n2CCCCC1)c1cc(S(=O)(=O)N2CCOCC2)ccc1Cl`, the max dye-equivalent concentration entry was “inactive”.

As to `N#Cc1c(NC(=O)CSc2nc3ccccc3c(=O)n2Cc2ccco2)sc2c1CCCC2`, the max dye-equivalent concentration result is “inactive”.

For `COCCCN1C(=O)c2ccc(C(=O)Nc3ccc(OC)cc3OC)cc2C1=O`, the max dye-equivalent concentration result was “inactive”.

Take `CCN(CC)CCNC(=O)c1cc(S(C)(=O)=O)ccc1OC`: the max dye-equivalent concentration is 10 nM (active) and the outcome was inactive.

For `COC(=O)C1(S(=O)(=O)C2(C(=O)OC)CCCC2)CCCC1`, the max dye-equivalent concentration result is “inactive”.

In the case of `Cc1nn2c3cc(N4CCOCC4)ccc3nc2c2ccccc12`, the max dye-equivalent concentration result was “inactive”.

Regarding `O=C(CSc1nnc(-c2ccco2)n1CC1CCCO1)c1ccccc1` (stereo not given), the max dye-equivalent concentration entry was “inactive”.

The record behind these values is PubChem BioAssay AID589 (National Center for Advancing Translational Sciences (NCATS), 2007).
